For five compounds, z-score and composite z-score results are on record in PubChem BioAssay.

The source made the active and inactive calls.

Assay [1] in a line: optical density shifts of acrAB sulA E. coli – strain DRC41, OD650, 48 h, E. coli filamentation inducer project, primary screen (AID 1152).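 Further: E. coli MC1000 strain DRC41 lacking acrAB efflux pump and sulA.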 The note with it: higher = more signal, called active from +8 up or from −8 down.
The nature of assay [2]: probe aLefty1 binding on compound microarray – biochemical, small-molecule microarray, 635/667 nm fluorescence, primary screen (AID 1153).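 Further: score merges spot fluorescence with signal-to-noise ratio from the scanned slide images.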 The note with it: higher = more signal.
The nature of assay [3]: plasmodial surface anion channel blockers, osmotic lysis – cell-based, P. falciparum Indochina, OD700, 1 h, primary screen (AID 1154). The note with it: P. falciparum Indochina infected RBC osmotic lysis, higher = more signal, called active from +8 up or from −8 down.
Assay [4] in a line: plasmodial surface anion channel blockers, osmotic lysis – cell-based, P. falciparum Indochina, OD700, 2 h, primary screen (AID 1155).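 Further: lysis reports solute entry through the parasite surface anion channel PSAC.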 The note with it: P. falciparum Indochina infected erythrocytes, higher = more signal, called active from +8 up or from −8 down.
Assay [5] in a line: changes in parasitized red cell lysis, either direction – P. falciparum Indochina, OD700, 3 h, PSAC antagonist project, primary screen (AID 1156). The note with it: P. falciparum-infected erythrocytes, osmotic lysis, higher = more signal, called active from +8 up or from −8 down.
The nature of assay [6]: plasmodial surface anion channel blockers, osmotic lysis – cell-based, P. falciparum Indochina, OD700, 18 h, primary screen (AID 1157). As to conditions: P. falciparum Indochina infected erythrocytes, osmotic lysis OD700, 18 h; higher = more signal, called active from +8 up or from −8 down.
A short description of assay [7]: S6 kinase pathway phospho-S6 level changes – cell-based, A549, cytoblot, luminescence, serum-stimulated, primary screen (AID 1158).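 Further: serum-stimulated A549 lung adenocarcinoma cells; signal is phosphorylated S6 detected by cytoblot immunostaining with HRP secondary.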 The note with it: 5 h, higher = more signal.
Assay [8] addresses NADPH oxidase 2 (Homo sapiens) (UniProt P04839). As to the kind of experiment: compounds shifting NOX2 Amplex Red fluorescence – cell-based, HEK293-NOX2, PMA-stimulated, NOX inhibitor project, primary screen (AID 1159). Further: test concentration not given here. As to conditions: 45 min, higher = more signal, called active from +8 up or from −8 down.
Assay [9] concerns the target NADPH oxidase 4 (Homo sapiens) (UniProt Q9NPH5). Nature of the assay: compounds shifting NOX4 Amplex Red fluorescence – cell-based, HEK293-NOX4, tetracycline-induced, NOX inhibitor project, primary screen (AID 1160). The note with it: HEK293-NOX4, Amplex Red H2O2 fluorescence, 45 min; higher = more signal, called active from +8 up or from −8 down.
Assay [10] concerns the target NADPH oxidase 5 (Homo sapiens) (UniProt Q96PH1). Nature of the assay: compounds shifting NOX5 Amplex Red fluorescence – cell-based, HEK293-NOX5, NOX inhibitor project, primary screen (AID 1161). As to conditions: HEK293-NOX5, ionomycin, 45 min, higher = more signal.
Assay [11] is described as follows: compound effects on lung adenocarcinoma cell viability – A549, calcein-AM fluorescence, 48 h, basal, profiling panel (AID 1162). Further: test concentration not given here. The note with it: higher = more signal.
Assay [12] in a line: compound effects on differentiated 3T3-L1 adipocyte viability – cell-based, 3T3-L1 adipocytes, calcein-AM fluorescence, 48 h, basal, profiling panel (AID 1163). Further: test concentration not given here. The note with it: 3T3-L1 adipocytes viability, higher = more signal.
Assay [13] in a line: compound effects on hepatocellular carcinoma cell viability – HepG2, calcein-AM fluorescence, 48 h, basal, profiling panel (AID 1164). Further: test concentration not given here. As to conditions: higher = more signal.
Assay [14] can be described thus: compound effects on multiple myeloma cell viability – MM1S, calcein-AM fluorescence, 48 h, basal, profiling panel (AID 1165). Further: test concentration not given here. As to conditions: higher = more signal.
A short description of assay [15]: calcein-AM signal in unstimulated myeloma cells – cell-based, calcein-AM fluorescence, 48 h, PK04 Diversity Set, profiling panel (AID 1166).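 Further: cells grown under basal conditions without added stimulus; test concentration not given here.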 As to conditions: RPMI8226 myeloma viability, higher = more signal.
Assay [16] in a line: JC-1 mitochondrial signal, unstimulated HepG2 cells – cell-based, JC-1 fluorescence, 24 h, 100 nL compound, profiling panel (AID 1167). Further: test concentration not given here. As to conditions: HepG2 mitochondrial potential, higher = more signal.
Assay [17] can be described thus: JC-1 mitochondrial signal, unstimulated adipocytes – cell-based, JC-1 fluorescence, 3T3-L1 adipocytes, 24 h, 100 nL compound, profiling panel (AID 1168). Further: test concentration not given here. As to conditions: JC-1 mitochondrial fluorescence, higher = more signal, called active from +8 up or from −8 down.
Assay [18] in a line: JC-1 mitochondrial signal, unstimulated myeloma cells – cell-based, JC-1 fluorescence, RPMI8226, 24 h, 100 nL compound, profiling panel (AID 1169). Further: test concentration not given here. As to conditions: JC-1 mitochondrial potential fluorescence, higher = more signal.
A short description of assay [19]: JC-1 mitochondrial signal, unstimulated MM1S myeloma – cell-based, JC-1 fluorescence, 24 h, 100 nL compound, profiling panel (AID 1170). Further: test concentration not given here. As to conditions: MM1S mitochondrial potential, higher = more signal.
The nature of assay [20]: resazurin metabolic signal in A549 cells – cell-based, resazurin fluorescence, 24 h, PK04 Diversity Set, profiling panel (AID 1171). Further: test concentration not given here. As to conditions: A549 viability, higher = more signal, called active from +8 up or from −8 down. For orientation: The colour change of resazurin is a common sign of viable cells or microbes.

NADPH oxidase 4 (Homo sapiens), sequence (Q9NPH5 whole entry, looked up): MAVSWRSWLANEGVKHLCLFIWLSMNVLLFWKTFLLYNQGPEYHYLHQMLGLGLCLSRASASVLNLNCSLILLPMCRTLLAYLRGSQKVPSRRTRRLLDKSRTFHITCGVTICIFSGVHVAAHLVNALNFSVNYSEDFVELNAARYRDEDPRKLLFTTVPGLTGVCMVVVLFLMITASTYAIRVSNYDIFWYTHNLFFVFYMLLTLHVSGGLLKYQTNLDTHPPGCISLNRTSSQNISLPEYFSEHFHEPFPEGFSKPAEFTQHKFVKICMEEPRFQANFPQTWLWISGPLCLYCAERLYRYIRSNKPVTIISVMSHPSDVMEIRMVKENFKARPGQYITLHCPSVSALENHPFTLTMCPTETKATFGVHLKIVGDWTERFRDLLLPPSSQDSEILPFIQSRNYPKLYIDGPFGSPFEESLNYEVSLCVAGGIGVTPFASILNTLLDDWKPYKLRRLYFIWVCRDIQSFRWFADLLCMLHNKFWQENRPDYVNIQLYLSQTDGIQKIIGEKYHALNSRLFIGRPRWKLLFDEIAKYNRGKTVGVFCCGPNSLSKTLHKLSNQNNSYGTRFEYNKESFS
NADPH oxidase 5 (Homo sapiens), sequence (Q96PH1 whole entry, looked up): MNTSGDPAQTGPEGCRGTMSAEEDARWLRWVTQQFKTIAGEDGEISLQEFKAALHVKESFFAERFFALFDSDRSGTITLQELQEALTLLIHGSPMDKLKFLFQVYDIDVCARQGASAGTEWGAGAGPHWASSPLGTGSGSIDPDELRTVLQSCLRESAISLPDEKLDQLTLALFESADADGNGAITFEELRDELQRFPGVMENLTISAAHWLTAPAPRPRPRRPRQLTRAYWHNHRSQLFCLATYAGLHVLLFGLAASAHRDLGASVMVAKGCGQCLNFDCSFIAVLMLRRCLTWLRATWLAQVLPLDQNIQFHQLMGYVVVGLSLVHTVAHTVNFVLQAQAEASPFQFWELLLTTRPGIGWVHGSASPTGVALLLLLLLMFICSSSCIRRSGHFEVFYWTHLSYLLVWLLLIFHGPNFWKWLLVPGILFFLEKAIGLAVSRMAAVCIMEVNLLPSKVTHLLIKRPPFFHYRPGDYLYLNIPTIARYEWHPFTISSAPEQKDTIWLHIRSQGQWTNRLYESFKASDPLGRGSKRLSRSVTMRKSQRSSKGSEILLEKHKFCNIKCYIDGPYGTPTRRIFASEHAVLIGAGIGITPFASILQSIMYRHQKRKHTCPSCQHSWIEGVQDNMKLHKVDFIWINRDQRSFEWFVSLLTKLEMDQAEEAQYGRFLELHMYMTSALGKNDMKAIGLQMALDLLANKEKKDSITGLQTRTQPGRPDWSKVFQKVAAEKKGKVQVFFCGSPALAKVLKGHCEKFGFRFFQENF
NADPH oxidase 2 (Homo sapiens), sequence (P04839 whole entry, looked up): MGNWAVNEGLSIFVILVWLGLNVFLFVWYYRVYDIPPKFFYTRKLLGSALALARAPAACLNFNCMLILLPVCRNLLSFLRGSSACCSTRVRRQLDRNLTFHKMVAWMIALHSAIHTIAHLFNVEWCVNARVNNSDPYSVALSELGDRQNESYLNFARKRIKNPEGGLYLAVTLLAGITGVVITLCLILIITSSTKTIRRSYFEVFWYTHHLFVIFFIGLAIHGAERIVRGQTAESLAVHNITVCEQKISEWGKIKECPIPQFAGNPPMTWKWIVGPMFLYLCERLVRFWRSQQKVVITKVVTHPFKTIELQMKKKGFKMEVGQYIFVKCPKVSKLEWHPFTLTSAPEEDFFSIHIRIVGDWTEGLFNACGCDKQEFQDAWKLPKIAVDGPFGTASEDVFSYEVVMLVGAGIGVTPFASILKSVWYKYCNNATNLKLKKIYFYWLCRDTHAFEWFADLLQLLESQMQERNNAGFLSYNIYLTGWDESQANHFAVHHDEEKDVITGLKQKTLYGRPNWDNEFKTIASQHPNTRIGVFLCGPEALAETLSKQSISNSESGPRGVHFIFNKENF

Consider `COCCOC(=O)N1C(=O)[C@@]2(c3cc(C#Cc4ccc(OC)cc4)ccc31)[C@H](C(=O)N1CCN(c3ncccn3)CC1)[C@H]1C(=O)O[C@H](c3ccccc3)[C@H](c3ccccc3)N1[C@@H]2c1ccc(OCCO)cc1`, for which the z-score in assay [1] was -0.541 (inactive); in [3], 10.1 (active); in assay [4] it was 2.52 (inactive); in [5], 0.493 (inactive); in assay [6] it was 1.04 (inactive); in [7], -0.21. The z-score is 1.51 (inactive) in [8]; 0.337 (inactive) in [9]; -0.0992 in assay [10]; -0.758 in [11]; 0.717 in assay [12]; 0.0264 in assay [13]. Also, the z-score in assay [14] was -1.01; in [15], 0.581; in assay [16], 0.331; in assay [17], 3.91 (inactive); in [18], -0.453; in assay [19], -0.885. For the same compound, the z-score in assay [20] is -0.212 (inactive). For the same compound, in assay [2], the composite z-score stood at 0.327.
Take `CC(C)CON=C1C[C@@H](O)[C@@H](O)[C@@H]2[C@@H]3C(=O)N(C[C@@H]4CCCO4)C(=O)[C@@H]3CC[C@H]12`: the z-score is 0.165 (inactive) in assay [1]; 0.0811 (inactive) in assay [3]; 0.449 (inactive) in assay [4]; -0.425 (inactive) in assay [5]; -0.0131 (inactive) in assay [6]; -0.383 in assay [7]. The z-score was 0.202 (inactive) in assay [8]; 0.313 (inactive) in [9]; -0.61 in assay [10]; -0.31 in assay [11]; -0.528 in assay [12]; -0.222 in [13]. Besides, the z-score in assay [14] is 0.12; in assay [15], -0.259; in [16] it was -0.637; in [17], -1.27 (inactive); in assay [18], 0.347; in [19], 0.0335. The z-score in assay [20] is 0.322 (inactive). Further, the composite z-score in [2] was -0.0559.
Regarding `Cn1cccc1C(O)C1C=CC2C(=O)NC(=O)C2N1Nc1ccccn1` (stereo not given), the z-score in [1] was -1.07 (inactive); in assay [3], 2.33 (inactive); in assay [4], 2.41 (inactive); in [5], 0.801 (inactive); in [6], 1.49 (inactive); in assay [7], -1.14. In addition, the z-score in assay [8] was -2.54 (inactive); in [9], -4.94 (inactive); in assay [10], -5.28; in assay [11], -1.77; in assay [12] it was -0.0273; in [13], -2.88. Further, the z-score in assay [14] was -1.99; in assay [15], -3.88; in [16] it was -4.01; in assay [17], 1.73 (inactive); in [18], -1.11; in assay [19], -1.88. In addition, in [20], the z-score was -1.14 (inactive). The same compound had a composite z-score in assay [2] of -0.289.
With `CCOC(=O)NN=C1C[C@@H](O)[C@@H](O)[C@@H]2[C@@H]3C(=O)N(C4CCCCC4)C(=O)[C@@H]3CC[C@H]12`, the z-score is -1.02 (inactive) in assay [1]; 3.79 (inactive) in [3]; 0.323 (inactive) in [4]; 0.822 (inactive) in [5]; 0.574 (inactive) in assay [6]; -0.0238 in assay [7]. For the same compound, the z-score in [8] is 2.18 (inactive); in assay [9], -1.17 (inactive); in assay [10], -1.46; in assay [11], -0.392; in assay [12], 1.04; in [13], 0.31. Besides, the z-score in assay [14] was -0.796; in [15], -1.06; in assay [16] it was -0.0619; in assay [17] it was -1.05 (inactive); in [18], -0.527; in assay [19], 0.51. Besides, the z-score in [20] is -1.23 (inactive). Further, the composite z-score in assay [2] is -0.288.
Turning to `CCc1cc2c(nc1CC)CCN(CCC(C)=NOC[C@@H](O)COCc1ccco1)C2`, the z-score in assay [1] is 0.538 (inactive); in assay [3], 2.3 (inactive); in assay [4], -0.0282 (inactive); in [5], 0.0761 (inactive); in assay [6] it was 0.147 (inactive); in assay [7], -0.659. For the same compound, the z-score in assay [8] was -0.566 (inactive); in assay [9], 0.162 (inactive); in assay [10], 1.84; in assay [11], 0.902; in [12] it was 0.592; in assay [13] it was 0.526. Also, the z-score in assay [14] was -0.548; in assay [15], -0.862; in [16], 1.44; in assay [17], -0.901 (inactive); in assay [18], -0.824; in assay [19], 0.581. Besides, the z-score in assay [20] was -0.527 (inactive). This compound returned a composite z-score in assay [2] of 1.09.
